# Laboratory results as given in publication PMC4552634, “A New Set of Chemical Starting Points with Plasmodium falciparum Transmission-Blocking Potential for Antimalarial Drug Discovery” (PLoS ONE, 2015).
# Out of some 13,000 compounds screened, about 3,200 (25%) showed an effect of 50% or more. The list shows a part of the results.
# System: P. falciparum stage V gametocytes
# Set-up: BacTiter-Glo ATP luminescence viability of purified stage V gametocytes in 384-well plates, per cent inhibition versus DMSO
# Details: 48 h, 5 µM; inhibitor
row,Compound,% Inhibition [%]
1,COc1ccc2ncc(C)c(CCN3CCC(NCc4ccc5c(n4)NC(=O)CS5)CC3)c2c1 [TCMDC-134648],44.1
2,FC(F)(F)c1ccc2nc(-c3ccc(-c4ccc(CN5CCN(c6ccncc6)CC5)cc4)cc3)[nH]c2c1 [TCMDC-132915],-1.262
3,CCOc1cc(CC)ccc1C1CCN(CCCCNC(=O)c2ccc(NC(=O)c3ccc(Cl)cc3)cc2)CC1 [TCMDC-138317],61.4
4,O=C(/C=C/c1ccc(Cl)c(Cl)c1)NCCCCCCN1CCN(C(=O)Nc2ccc(OC(F)F)cc2)CC1 [TCMDC-135834],-53.7
5,NC(N)=NC(=O)Nc1cc(Cl)c(F)c(Cl)c1 [TCMDC-137512],-14.8
6,CCC(NC(=O)c1ccccc1NC(=O)c1ccc(C)cc1)C(=O)OC (stereo not drawn) [TCMDC-124179],51.66
7,O=C(N[C@@H](Cc1ccccc1)C(=O)NC1CCCCCC1)c1ccc(O)c(-c2cccc(C(F)(F)F)c2)c1 [TCMDC-140813],18.86
8,O=C(NC1CCN(Cc2ccc(F)cc2)CC1)c1ccc(-c2cccc(C(F)(F)F)c2)s1 [TCMDC-134358],-14.39
9,O=S(=O)(NCCN1CCCC1)c1cccc(-c2ccc(CNC3Cc4ccccc4C3)cc2)c1 [TCMDC-132241],96.68
10,Cc1cc(O)c2c(c1)OC(C)(C)C=C2C1=CCN(Cc2ccccc2)CC1 [TCMDC-131313],-37.74
11,COc1ccc(C2CC(c3cccs3)=NN2C(=O)CNc2cccc(C#N)c2)cc1OC (stereo not drawn) [TCMDC-125050],-31.46
12,COc1ccc(CN2CCCN(Cc3cccc(NC(=O)c4ccc(-c5ccccc5)cc4)c3)CC2)cc1 [TCMDC-141839],80.31
13,CC(C)[C@@H](C(=O)NCc1cccc(C(F)(F)F)c1)N1C(=O)CCC1C(=O)Nc1ccc([N+](=O)[O-])cc1 (stereo partly drawn) [TCMDC-141408],-12.94
14,NC(=O)CNC(=O)CCCN=C(N)N [TCMDC-131667],20.86
15,Cc1cccc(-c2ccc(NC(=O)C3CCN(Cc4cccc(O)c4)CC3)cc2)c1 [TCMDC-124641],44.56
16,c1ccc(CNc2cc(-c3ccccn3)nc(-c3ccccn3)n2)cc1 [TCMDC-125421],-1.689
17,CN1CCN(c2cc3c(Nc4ccc5c(cnn5Cc5ccccc5)c4)ncnc3cn2)CC1 [TCMDC-137767],5.484
18,CN(C(=O)Cc1ccc(Cl)c(Cl)c1)C1CCN(CCCCCNC(=O)/C=C/c2ccc(Cl)c(Cl)c2)CC1 [TCMDC-139986],-22.66
19,O=C(Nc1nc2cc(S(=O)(=O)NCc3ccc(Cl)c(Cl)c3)ccc2n1CCCN1CCCC1)c1ccc(Cl)cc1 [TCMDC-141622],64.1
20,c1ccc(CNc2nc(NCCc3cnc[nH]3)nc(N3CCCC4CCCCC43)n2)cc1 (stereo not drawn) [TCMDC-139742],0.6761
21,NC(=S)Cc1ccc2c(c1)OCO2 [TCMDC-137863],-6.254
22,CN(C)CC(=O)Nc1ccc(-c2ccc3ccnc(N)c3c2)cc1 [TCMDC-133427],67.97

row,Compound,% Inhibition [%]
1,Cc1cccc2nc(-c3ccc(-c4cccc(NC(=O)CN5CCN(C)CC5)c4)s3)[nH]c12 [TCMDC-136988],20.22
2,CNC(=O)COc1cc(C)c(C2CCN(CCCCNC(=O)c3ccc(-c4ccc(C(F)(F)F)cc4)cc3)CC2)cc1C [TCMDC-138846],42.45
3,CCCNCc1ccc(-c2ccc(CN(Cc3ccc4c(c3)OCO4)C(=O)[C@H]3CCCO3)cc2)nc1 [TCMDC-141531],105.6
4,CCc1ccccc1N1CCN(CCCCNC(=O)c2ccc(NC(=O)c3ccc(Cl)cc3)cc2)CC1 [TCMDC-138192],63.87
5,Cc1cc(NC(=O)c2ccco2)ccc1OC1CCN(Cc2ccc(F)cc2)CC1 [TCMDC-133749],42.56
6,OC[C@H]1CCCN1CC#Cc1cc2c(Nc3ccc(OCc4cccc(F)c4)c(Cl)c3)ncnc2s1 [TCMDC-138787],-22.43
7,O=C(Nc1ccc(Cl)cc1)Nc1cccc(-c2ccc(-c3nc4ccccc4[nH]3)cc2)c1 [TCMDC-133182],-15.2
8,Cc1c(-c2cccc(CNCCc3ccc(Cl)cc3)c2)cnc(N)c1C [TCMDC-138274],9.871
9,NC(N)=NN=Cc1ccccc1OCc1ccccc1Cl [TCMDC-124250],59.45
10,CS(=O)(=O)Cc1ccc(Nc2ncc(Cl)c(Nc3cccnc3C(N)=O)n2)cc1 [TCMDC-134165],-4.656
11,O=C(CCc1cnc[nH]1)Nc1cccc(-c2cccc(-c3nc4ccc(C(F)(F)F)cc4[nH]3)c2)c1 [TCMDC-132157],-1.759
12,CN1CCN(Cc2ccc(-c3ccc4c(Nc5ccc(Oc6ccccn6)cc5)ccnc4c3)o2)CC1 [TCMDC-138420],73.84
13,CC(C)CNC(=O)c1ccc(-c2cccc(CN3CCC(N4CCCC4)CC3)c2)nc1 [TCMDC-134223],24.52
14,COC(=O)c1ccc(CC(C)NCC(O)c2cc(Cl)c(N)c(Cl)c2)cc1 (stereo not drawn) [TCMDC-131421],9.503
15,Nc1nc(N)c2c(Sc3ccc(F)cc3)cccc2n1 [TCMDC-137179],36.57
16,O=S(=O)(Nc1cc2c(cc1OCCCN1CCCCC1)CCNCC2)c1ccc(-c2ccc(Cl)cc2)cc1 [TCMDC-141753],106.2
17,NCC1CCCN1Cc1cccc(-c2ccc(-c3nc4ccc(C(F)(F)F)cc4[nH]3)cc2)c1 (stereo not drawn) [TCMDC-132996],21.42
18,O=c1cc(NCCCNCc2cccc3c2OC(F)(F)O3)[nH]c2ccccc12 [TCMDC-139425],-37.26
19,Cc1cccc2nc(-c3ccc(-c4ccc(C(=O)NCCc5cn(C)cn5)cc4)s3)[nH]c12 [TCMDC-132499],-4.132
20,NC(N)=Nc1nc(-c2cc(NC(=O)C(F)(F)F)cc([N+](=O)[O-])c2)cs1 [TCMDC-137440],-35.18
21,Cc1cc(C(=O)NCc2ccc(-c3c(C)noc3C)cc2)n(-c2ccccc2)n1 [TCMDC-133780],16.41
22,COc1ccc(N2CCN(CCCC/C=C/c3ccc(NC(=O)c4cc(Cl)cc(Cl)c4)cc3)CC2)c(OC)c1 [TCMDC-138219],10.07

row,Compound,% Inhibition [%]
1,COc1ccccc1NC(=O)Nc1ccc(-c2ccc(-c3nc4cccc(C)c4[nH]3)s2)cc1 [TCMDC-133201],-21.27
2,O=C(Nc1ccc(Cl)c(Cl)c1)N1CCC(CN2CCC(c3c[nH]c4ccccc34)CC2)CC1 [TCMDC-140195],-22.77
3,CNCCNCc1ccc(-c2ccc(-c3nc4ccc(F)cc4[nH]3)cc2)cc1 [TCMDC-132832],83.07
4,Oc1ccc(CCNc2nc(NCCCOc3ccccc3-c3ccncc3)nc(N3CCNCC3)n2)cc1 [TCMDC-134138],16.05
5,CCC(=O)Oc1ccc(NC(=O)c2cccc(OC)c2)cc1 [TCMDC-131408],8.36
6,COc1ccc2c(NN=Cc3ccncc3)ccnc2c1 [TCMDC-142030],-7.897
7,CC(C)(CNCc1ccc(F)c(F)c1)c1nc(-c2ccc(Cl)c(O)c2)c(-c2ccncc2)[nH]1 [TCMDC-140672],-67.6
8,CC(Cc1ccc(C(=O)Nc2ccc(CC(C)NCCc3cccc(Cl)c3)cc2)cc1)NCCc1ccc(C(F)(F)F)cc1 (stereo not drawn) [TCMDC-139790],137.5
9,CN=C(N)c1ccc(NC(=O)Nc2ccc(C(N)=NC)cc2)cc1 [TCMDC-137211],3.891
10,Cc1cc(N[C@@H](CC(C)C)C(=O)NCCCOC(C)C)nc(NCCc2ccc(F)cc2)n1 [TCMDC-134868],54.17
11,COc1cc(NC(=O)c2c(-c3c(Cl)cccc3Cl)noc2C)c(OC)cc1Cl [TCMDC-125477],-41.77
12,O=C(Nc1cccc(-c2cccc(-c3nc4ccc(C(F)(F)F)cc4[nH]3)c2)c1)c1cnc[nH]1 [TCMDC-136935],37.83
13,CN1CCC(c2cc3c(cc2Br)CCN3C(=O)Nc2ccc(-c3ccncc3)c(Cl)c2)CC1 [TCMDC-139228],3.26
14,CCCc1cc(Cc2cnc(N)nc2N)cc2c1OC(C)C2C (stereo not drawn) [TCMDC-138047],3.526
15,N[C@@H](COc1cccc2c(-c3ccncc3)c(-c3cccc(NC(=O)Nc4ccccc4)c3)nn12)c1ccccc1 [TCMDC-135512],8.625
16,Cc1cc(-c2nc3ccc(C(=N)N)cc3[nH]2)c(C)cc1-c1nc2ccc(C(=N)N)cc2[nH]1 [TCMDC-137798],92.7
17,N#Cc1cccc(C(=O)NC2CCN(c3ccnc(Nc4ccc(F)cc4)n3)C2)c1 (stereo not drawn) [TCMDC-133593],17.79
18,C#CCCOc1ccc2ccccc2c1CNCCCCCCNCc1c(OCCC#C)ccc2ccccc12 [TCMDC-137832],106.3
19,CN1CCCN(Cc2cccc(-c3cccc(NC(=O)c4cccc(Cl)c4)c3)c2)CC1 [TCMDC-132657],-0.3892
20,O=C(Nc1ccc(Br)cc1)Nc1ccc(Cn2ncc(N3CCCNCC3)c(Cl)c2=O)cc1 [TCMDC-133329],-9.301
21,COC(=O)c1ccc(NC(=O)Nc2ccc(Cn3ncc(N4CCCNCC4)c(Cl)c3=O)cc2)cc1 [TCMDC-133315],-30.5
22,CCc1c[nH]c2c(N(c3ccccc3)S(C)(=O)=O)cc(C(=O)N[C@@H](Cc3ccccc3)[C@H](O)CNC(C)(C)CCCC(C)C)cc12 [TCMDC-135319],124.7
